TDP1 cell noCPT: qHTS for Inhibitors of human tyrosyl-DNA phosphodiesterase 1 (TDP1): qHTS in cells in absence of CPT. DT40 Tdp1-/- hTDP1 cells, no CPT, ATP luminescence, 48 h. Potency, µM (titrated, usually from 46.2 µM), usual class: inhibitors. 420,000 compounds, 15% hits; note: nearly all actives have a fitted effect of over 55% in size
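Seeded 400 DT40-hTDP1 cells/well (vehicle DMSO, no 20 nM CPT); pinned compounds; ≥48 hr at 37 °C; CellTiter-Glo luminescence as viability measure.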
HepG2 tox: kills HepG2 cells in TGF-b inhibitor counter-screen | HepG2 CAGA-GFP viability, ATP luminescence, 18 h | Potency, µM (doses to about 46.1 µM), most hits filed as cytotoxic | 410,000 compounds, 0.76% hits
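HepG2 CAGA-GFP cells (1000/well, DMEM with 1% FBS) received compound, then TGF-beta at 500 pg/mL final, and were incubated 18 hours at 37 degrees C. Viability was read by CellTiter-Glo luminescence. Media-only wells were set as complete cell-killing and DMSO as no toxicity.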
TDP1 cell CPT: growth inhibition of DT40 Tdp1-/-;hTDP1 cells with camptothecin (screen for TDP1 inhibitors). chicken DT40 Tdp1-/-;hTDP1 cells + 20 nM CPT, ATP luminescence, 48 h. Potency, µM (top dose mostly 46.2 µM), actives largely listed as inhibitors. 420,000 compounds, 12% hits. AID 686979; note: nearly all actives have a fitted effect of over 55% in size
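Chicken DT40 Tdp1-/- cells complemented with human TDP1, 400 cells/well, exposed to compounds plus 20 nM camptothecin for at least 48 h at 37 C; viability read as ATP content by CellTiter-Glo luminescence.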
IL1B secr inh: inflammasome signaling inhibition, IL-1 beta readout; activity change, % at 57.5 µM; AID 743279; THP-1 LPS/ATP IL-1B secretion, AlphaLISA, 16 h; hits give low values; 360,000 compounds, 4.7% hits; in the data active = activity change below about -50%; inconclusive = mostly about -30% to -49%
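Secreted IL-1B measured by AlphaLISA bead assay after 16 h compound exposure of THP-1 cells; compounds (final up to 57.5 uM) added 1 h before LPS (250 ng/mL) and ATP (1.25 mM) stimulation; lower signal means less secretion.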
TDP1 inh: blocks human tyrosyl-DNA phosphodiesterase 1; recombinant TDP1, AlphaScreen DNA substrate cleavage; AID 485290; 350,000 compounds, 0.28% hits; Potency, µM (titrated, usually from 130 µM), actives largely listed as inhibitors; Q9NUW8; note: nearly all actives have a fitted effect of over 40% in size
Target sequence (Q9NUW8 whole entry, looked up): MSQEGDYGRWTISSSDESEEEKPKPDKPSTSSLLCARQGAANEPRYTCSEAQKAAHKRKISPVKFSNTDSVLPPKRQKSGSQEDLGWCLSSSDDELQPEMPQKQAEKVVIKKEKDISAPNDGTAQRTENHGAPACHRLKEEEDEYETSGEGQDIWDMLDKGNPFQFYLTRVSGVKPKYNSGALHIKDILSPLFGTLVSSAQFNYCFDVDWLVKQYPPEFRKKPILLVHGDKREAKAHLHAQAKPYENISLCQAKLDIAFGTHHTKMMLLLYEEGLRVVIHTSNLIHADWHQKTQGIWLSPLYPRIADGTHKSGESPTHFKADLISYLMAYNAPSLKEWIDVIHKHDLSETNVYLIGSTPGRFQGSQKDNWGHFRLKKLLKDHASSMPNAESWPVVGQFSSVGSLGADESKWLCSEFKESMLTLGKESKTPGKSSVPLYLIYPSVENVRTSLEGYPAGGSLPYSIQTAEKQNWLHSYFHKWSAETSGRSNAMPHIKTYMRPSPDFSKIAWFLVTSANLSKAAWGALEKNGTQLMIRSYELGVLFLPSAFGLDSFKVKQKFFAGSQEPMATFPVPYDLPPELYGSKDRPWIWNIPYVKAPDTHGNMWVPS
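AlphaScreen read-out: signal falls as enzyme removes the 3' tyrosine-FITC from a 5'-biotinylated DNA oligo (15 nM, 5 min, RT). Enzyme was E. coli-made recombinant Tdp1 at 1 nM, exposed to compound for 15 min beforehand; beads 10 ug/ml, 10 min.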
TGFb inhibitor: TGF-b pathway inhibition; HepG2 CAGA-GFP TGF-b/SMAD3 reporter, GFP fluorescence, 18 h; TGF-beta stimulated, 500 pg/mL final; Potency, µM (series often up to 46.1 µM), hits mostly inhibitors; 410,000 compounds, 1.2% hits; note: nearly all actives have a fitted effect of over 65% in size
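Inhibition was scored as loss of TGF-beta-induced (500 pg/mL final, 18 hours, 37 degrees C) GFP in HEPG2 cells carrying a CAGA-GFP reporter, in DMEM with 1% FBS. Well GFP was summed per cell; Activity was normalised to unstimulated and stimulated DMSO wells, then concentration-response fitting.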
A number is an active result; i = inactive; ? = inconclusive; nt = no result given; [ ] = another dose, or the depositor's remark. Only some compounds are listed: those with a hit (about 19% of all), similar ones and a draw of the others. Unless noted, calls come from the whole dose curve; as a rule, active = well fitted curve in the direction sought with a large enough effect; inconclusive = small, poorly fitted or top-dose-only effect, or another doubt; inactive = no such curve, though single readings can be large; an effect the other way counts as inactive or inconclusive.

SMILES | TDP1 cell noCPT | HepG2 tox | TDP1 cell CPT | IL1B secr inh | TDP1 inh | TGFb inhibitor
CCOc1ccc2oc(C(=O)Nc3ccc(C)cn3)c(C)c2c1 | 18µM | i | ? | i | nt | i
CSc1ncccc1C(=O)OCC(=O)Nc1ccc(C)c(S(=O)(=O)N2CCOCC2)c1 | 13µM | i | ? | i | i | i
Cc1ccc2[nH]c(=O)c(CN(CCCN(C)C)C(=O)Nc3ccc(F)cc3)cc2c1 | 13µM | i | ? | i | i | i
NC(CO)C(=O)NNCc1ccc(O)c(O)c1O (stereo not drawn) | 4.61µM | i | 3.66µM | i | ? | i
Cc1cccc(-n2ncc3c(NCCCO)ncnc32)c1 | i | i | i | i | i | i
CC(C)CC1OC(C)Cc2[nH][nH]c(=O)c21 (stereo not drawn) | i | nt | i | i | nt | nt
Cc1sc2ncnc(NCC(O)c3ccccc3)c2c1C (stereo not drawn) | 4.6µM | i | 7.3µM | i | nt | i
CC1N(C(=O)N2CCOCC2)CCN1S(=O)(=O)c1cccc(C(F)(F)F)c1 (stereo not drawn) | i | i | i | i | nt | i
Cc1ccnc(NC(c2cc(C)ccc2O)c2ccc3cccnc3c2O)c1 (stereo not drawn) | 10µM | i | ? | nt | nt | nt
CCOc1cc(/C=N/NC(=O)CSc2nncn2C)ccc1OCc1cccc(C)c1 | ? | i | ? | i | i | i
Cc1ccc(C)c(NC(=O)Cn2c(=O)n(CC3CCCO3)c(=O)c3ccccc32)c1 (stereo not drawn) | ? | i | i | nt | i | i
O=C(CCNS(=O)(=O)c1ccc(OC(F)(F)F)cc1)NCCc1c[nH]c2ccccc12 | 23.1µM | i | 14.6µM | i | i | i
COc1cc(CNCc2ccc(C(=O)O)cc2)ccc1OCc1ccc(F)cc1 | i | i | i | i | nt | i
COc1ccc(NC(=O)c2ccco2)cc1NC(=O)c1ccc(OC(C)C)cc1 | 21µM | i | ? | nt | i | i
O=c1c2cccnc2n(Cc2ccc(Cl)cc2)c(=O)n1Cc1ccc(F)cc1 | 8.2µM | i | ? | nt | i | i
CCN1CCN(Cc2ccc(NC(=O)c3ccc(C)c(NC(=O)c4cc(-c5ccc(Br)cc5)n[nH]4)c3)cc2C(F)(F)F)CC1 | ? | i | ? | -58 | i | ?
COc1ccc(/C=C/C(=O)c2ccc(O)cc2)cc1 | ? | i | i | -80.1 | i | i
Cc1ccc(Nc2nnc(-c3ccc(C)c(S(=O)(=O)N4CCN(C)CC4)c3)c3ccccc23)cc1 | 16µM | i | 18µM | nt | nt | i
COc1cc(NC(=O)c2ccc(OCc3c(C)noc3C)c(OC)c2)cc(OC)c1 | 13µM | i | ? | i | i | i
O=S(=O)(c1ccccc1)N1CCC2(CC1)CN(c1ccccc1)C2 | ? | nt | i | nt | nt | nt
COC(=O)[C@]12CCCCC=C1N(Cc1ccccc1)C(=O)[C@H](CC(=O)NCc1cccs1)C2 | i | nt | ? | i | nt | nt
O=C(Nc1cccc(S(=O)(=O)N2CCCCCC2)c1)c1ccc(=O)[nH]c1 | 18µM | i | ? | i | i | ?
COc1ccc(C2C(C(N)=O)=C(C)Nc3nc(CCCO)nn32)c(OC)c1 (stereo not drawn) | i | i | i | nt | i | ?
CCc1noc(C)c1C(=O)N(CC)c1nc2c(C)cccc2s1 | 18µM | i | ? | i | i | i
COc1ccc(-n2ncc(C(=O)N3CCN(C4CCCCC4)CC3)c2C2CCN(C(=O)OC(C)(C)C)CC2)cc1 | 21µM | i | ? | nt | i | ?
SMILES | TDP1 cell noCPT | HepG2 tox | TDP1 cell CPT | IL1B secr inh | TDP1 inh | TGFb inhibitor
O=C(N[C@@H](c1ccccc1)[C@@H]1C[C@H]1C(=O)NCc1ccccc1)OCc1ccccc1 | nt | nt | nt | nt | i | nt
O=C(CC12CC3CC(CC(C3)C1)C2)NCC(c1ccc(F)cc1)N1CCOCC1 (stereo not drawn) | ? | i | 26µM | i | i | i
COc1ccc(OCc2nc3c4c(-c5ccc(OC)cc5)c(-c5ccc(OC)cc5)oc4ncn3n2)cc1 | i | i | i | nt | nt | i
CCCn1c(=O)[nH]c2nc(-c3ccc(S(=O)(=O)O)cc3)[nH]c2c1=O | i | nt | i | nt | i | nt
COc1ccc(CNCCS(=O)(=O)NN2CCOCC2)cc1 | i | i | i | i | nt | i
Cc1ccc(-n2nc3c(=O)n(CCCC(=O)NCc4ccc(F)cc4)nc(C)c3c2C)cc1 | ? | i | ? | i | i | ?
COc1cc(-c2nnc(SCCOc3ccc(C)c(Cl)c3)o2)cc(OC)c1OC | ? | i | ? | nt | i | i
Cn1c(=O)c2cc(NC(=S)NC3CCCCC3)ccc2n1Cc1ccc(Cl)cc1 | 23µM | i | ? | -57 | nt | i
CCc1nnc(NC(=O)c2ccc(-c3ccccc3F)o2)s1 | i | i | i | i | i | i
CC1CCN(S(=O)(=O)c2ccc3c(c2)C(Cl)(Cl)C(=O)N3)CC1 | 16µM | i | 10µM | i | nt | ?
Cc1ccc(Nc2nnc(SCC(=O)c3c(N)n(C4CC4)c(=O)[nH]c3=O)s2)cc1C | ? | i | 21µM | i | i | ?
COc1cccc2cc(/C(=N/O)c3ccc(Br)cc3)oc12 | ? | i | ? | i | i | ?
O=C(CCSc1nc(-c2ccco2)cc(C(F)(F)F)n1)N1CCN(c2ccccc2)CC1 | 21µM | i | ? | i | i | i
O=C(CCc1nc2ccccc2c(=O)[nH]1)N1CCN(S(=O)(=O)c2ccccc2Br)CC1 | ? | i | 20.6µM | i | nt | i
CC(=O)Oc1cccc2c1C(=O)C1CC=CC(OC(C)=O)C1C2=O (stereo not drawn) | 23µM | i | ? | i | nt | i
CCn1c(-c2cccc(OC)c2)nc2cc(NC(C)=O)cc(C(=O)N3CCCC(C(C)=O)C3)c21 (stereo not drawn) | i | nt | i | nt | nt | nt
CCC(C(=O)Nc1cc(OC)cc(OC)c1)n1nc(-c2ccc(C)c(C)c2)ccc1=O (stereo not drawn) | ? | i | ? | nt | i | ?
COc1ccc(-c2cc(C(=O)Nc3c(C(=O)c4ccc(C)cc4)oc4ccccc34)no2)cc1 | i | i | i | nt | i | i
CC(=O)N1CCN(C(=O)c2ccc(-n3c(C)ccc3C)cc2)CC1 | i | i | ? | -66.5 | i | i
Cc1nc2ccccc2n1CC(=O)NC(C)C1CC2CCC1C2 (stereo not drawn) | 0.92µM | i | 1.5µM | i | i | i
CCOC(=O)C1(Cc2cccc(OC)c2)CCN(Cc2cccc(OC)c2OC)CC1 | 18µM | i | ? | -65 | nt | ?
CCNC(=S)Nc1cc(OCC)c(NC(=O)c2ccco2)cc1OCC | ? | i | ? | i | i | i
Cc1csc(N(C(=O)Cc2ccccc2F)c2ccccc2)n1 | 23.1µM | i | ? | i | i | i
Cc1ccc(C(=O)N(Cc2nnc(-c3ccccc3Cl)o2)C2CC2)o1 | 18.4µM | 10µM | ? | i | nt | i
Cc1cccc(C)c1OCC(O)CN1CCN(c2ccccc2)CC1 (stereo not drawn) | ? | i | ? | i | i | i
O=C(NC(c1ccccc1)c1ccc2ccccc2n1)C1CCN(Cc2ccc(Cl)c(Cl)c2)CC1 (stereo not drawn) | 14.6µM | i | ? | ? | nt | ?

Bioassay records from PubChem.
